The results in this text go back to ChEMBL document CHEMBL2218924, “A broad activity screen in support of a chemogenomic map for kinase signalling research and drug discovery” (Biochem J, 2013).

The target of assay [1] is T1, Serine/threonine-protein kinase TAO1 (Homo sapiens) (UniProt Q7L7X3).
T1 sequence (whole entry): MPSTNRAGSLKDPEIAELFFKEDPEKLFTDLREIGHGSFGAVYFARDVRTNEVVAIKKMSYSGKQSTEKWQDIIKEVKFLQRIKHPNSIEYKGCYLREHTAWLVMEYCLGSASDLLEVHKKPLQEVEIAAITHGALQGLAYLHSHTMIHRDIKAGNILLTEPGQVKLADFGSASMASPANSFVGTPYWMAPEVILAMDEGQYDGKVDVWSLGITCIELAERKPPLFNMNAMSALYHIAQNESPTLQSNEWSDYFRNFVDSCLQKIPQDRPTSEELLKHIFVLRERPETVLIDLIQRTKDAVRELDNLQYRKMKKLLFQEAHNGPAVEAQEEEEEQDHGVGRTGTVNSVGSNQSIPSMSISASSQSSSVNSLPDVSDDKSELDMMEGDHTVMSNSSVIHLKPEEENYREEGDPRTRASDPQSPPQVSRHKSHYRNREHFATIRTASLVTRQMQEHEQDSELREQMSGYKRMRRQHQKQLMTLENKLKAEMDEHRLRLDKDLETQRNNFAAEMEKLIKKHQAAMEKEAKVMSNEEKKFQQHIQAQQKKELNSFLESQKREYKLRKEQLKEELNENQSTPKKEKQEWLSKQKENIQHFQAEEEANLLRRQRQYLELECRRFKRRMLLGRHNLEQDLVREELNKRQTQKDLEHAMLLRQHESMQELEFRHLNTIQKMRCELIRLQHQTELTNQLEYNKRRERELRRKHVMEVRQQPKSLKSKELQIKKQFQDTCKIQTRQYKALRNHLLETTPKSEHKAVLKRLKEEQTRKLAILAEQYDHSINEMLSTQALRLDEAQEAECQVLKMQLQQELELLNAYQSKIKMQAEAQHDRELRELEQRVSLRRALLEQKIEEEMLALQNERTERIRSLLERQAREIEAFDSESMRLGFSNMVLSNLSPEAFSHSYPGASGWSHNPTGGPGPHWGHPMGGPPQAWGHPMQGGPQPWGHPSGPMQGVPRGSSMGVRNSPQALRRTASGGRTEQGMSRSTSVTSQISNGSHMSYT
Conditions: at 10 µM.

The target in assay [2] is T2, Serine/threonine-protein kinase TAO3 (Homo sapiens) (UniProt Q9H2K8).
T2 sequence (whole entry): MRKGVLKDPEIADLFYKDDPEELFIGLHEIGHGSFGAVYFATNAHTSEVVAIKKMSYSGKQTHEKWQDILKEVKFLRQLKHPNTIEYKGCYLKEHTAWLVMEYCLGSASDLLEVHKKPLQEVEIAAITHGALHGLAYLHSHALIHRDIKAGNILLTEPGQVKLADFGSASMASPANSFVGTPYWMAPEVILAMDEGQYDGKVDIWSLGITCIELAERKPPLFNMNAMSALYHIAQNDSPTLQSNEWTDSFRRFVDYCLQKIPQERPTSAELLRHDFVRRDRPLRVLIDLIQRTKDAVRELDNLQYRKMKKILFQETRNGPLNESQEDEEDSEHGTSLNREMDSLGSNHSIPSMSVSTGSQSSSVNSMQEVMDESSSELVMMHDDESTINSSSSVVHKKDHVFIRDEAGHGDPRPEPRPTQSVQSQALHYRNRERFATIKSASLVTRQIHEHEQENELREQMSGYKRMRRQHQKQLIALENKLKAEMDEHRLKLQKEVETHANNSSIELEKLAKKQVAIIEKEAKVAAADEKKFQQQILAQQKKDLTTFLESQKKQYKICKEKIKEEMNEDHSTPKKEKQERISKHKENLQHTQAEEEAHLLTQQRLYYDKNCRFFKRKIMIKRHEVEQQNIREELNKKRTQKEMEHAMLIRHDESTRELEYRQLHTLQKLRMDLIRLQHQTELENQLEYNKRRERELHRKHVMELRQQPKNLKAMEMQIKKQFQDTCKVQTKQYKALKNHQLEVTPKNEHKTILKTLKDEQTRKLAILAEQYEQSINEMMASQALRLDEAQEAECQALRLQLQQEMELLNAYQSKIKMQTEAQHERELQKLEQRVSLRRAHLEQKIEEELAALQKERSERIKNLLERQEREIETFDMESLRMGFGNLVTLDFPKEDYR
Conditions: at 10 µM.

Assay [3] has as its target T3, Serine/threonine-protein kinase TBK1 (Homo sapiens) (UniProt Q9UHD2).
T3 sequence (whole entry): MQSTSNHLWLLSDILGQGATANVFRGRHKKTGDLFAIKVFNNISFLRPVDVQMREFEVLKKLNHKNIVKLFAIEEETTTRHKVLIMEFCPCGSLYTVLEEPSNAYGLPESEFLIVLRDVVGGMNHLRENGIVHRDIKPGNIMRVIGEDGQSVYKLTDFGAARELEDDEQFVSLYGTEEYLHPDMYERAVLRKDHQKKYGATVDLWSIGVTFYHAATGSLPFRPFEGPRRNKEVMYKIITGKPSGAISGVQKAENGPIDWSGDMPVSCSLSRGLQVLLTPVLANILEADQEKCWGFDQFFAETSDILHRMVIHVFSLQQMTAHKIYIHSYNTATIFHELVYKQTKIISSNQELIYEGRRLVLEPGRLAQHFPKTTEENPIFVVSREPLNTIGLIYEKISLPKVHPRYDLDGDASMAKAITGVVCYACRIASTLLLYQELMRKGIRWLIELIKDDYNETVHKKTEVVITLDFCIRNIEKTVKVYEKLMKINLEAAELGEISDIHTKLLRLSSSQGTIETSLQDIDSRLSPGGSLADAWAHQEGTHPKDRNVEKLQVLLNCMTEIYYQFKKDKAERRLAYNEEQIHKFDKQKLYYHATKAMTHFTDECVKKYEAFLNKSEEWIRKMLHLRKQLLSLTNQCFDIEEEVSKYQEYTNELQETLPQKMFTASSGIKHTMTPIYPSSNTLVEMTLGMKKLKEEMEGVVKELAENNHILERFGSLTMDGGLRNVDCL
Conditions: at 10 µM.

Assay [4] addresses T4, Inhibitor of nuclear factor kappa-B kinase subunit beta (Homo sapiens) (UniProt O14920).
T4 sequence (whole entry): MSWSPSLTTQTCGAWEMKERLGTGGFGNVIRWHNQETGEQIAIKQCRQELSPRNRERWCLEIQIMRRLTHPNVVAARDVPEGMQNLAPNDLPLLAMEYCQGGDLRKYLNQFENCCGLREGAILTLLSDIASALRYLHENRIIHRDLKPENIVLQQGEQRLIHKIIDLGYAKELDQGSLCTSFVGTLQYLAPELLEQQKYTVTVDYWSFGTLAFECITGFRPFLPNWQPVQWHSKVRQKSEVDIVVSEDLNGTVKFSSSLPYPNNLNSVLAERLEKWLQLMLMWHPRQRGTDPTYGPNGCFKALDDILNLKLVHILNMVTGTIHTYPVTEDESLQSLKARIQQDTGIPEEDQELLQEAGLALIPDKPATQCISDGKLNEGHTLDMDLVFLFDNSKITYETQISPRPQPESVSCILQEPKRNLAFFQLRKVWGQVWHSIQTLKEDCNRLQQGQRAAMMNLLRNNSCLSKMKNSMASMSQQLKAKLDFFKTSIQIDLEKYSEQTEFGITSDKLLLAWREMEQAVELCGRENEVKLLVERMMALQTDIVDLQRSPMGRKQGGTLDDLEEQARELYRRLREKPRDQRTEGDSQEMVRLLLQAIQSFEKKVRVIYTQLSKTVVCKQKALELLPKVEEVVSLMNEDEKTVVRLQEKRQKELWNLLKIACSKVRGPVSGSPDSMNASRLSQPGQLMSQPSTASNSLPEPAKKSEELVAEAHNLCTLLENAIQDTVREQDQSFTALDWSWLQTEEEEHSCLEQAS
Conditions: at 1 µM.

In assay [5] the target is T4, Inhibitor of nuclear factor kappa-B kinase subunit beta (Homo sapiens). Conditions: at 10 µM.
Assay [6] concerns the target T5, Serine/threonine-protein kinase TAO2 (Homo sapiens) (UniProt Q9UL54).
T5 sequence (whole entry): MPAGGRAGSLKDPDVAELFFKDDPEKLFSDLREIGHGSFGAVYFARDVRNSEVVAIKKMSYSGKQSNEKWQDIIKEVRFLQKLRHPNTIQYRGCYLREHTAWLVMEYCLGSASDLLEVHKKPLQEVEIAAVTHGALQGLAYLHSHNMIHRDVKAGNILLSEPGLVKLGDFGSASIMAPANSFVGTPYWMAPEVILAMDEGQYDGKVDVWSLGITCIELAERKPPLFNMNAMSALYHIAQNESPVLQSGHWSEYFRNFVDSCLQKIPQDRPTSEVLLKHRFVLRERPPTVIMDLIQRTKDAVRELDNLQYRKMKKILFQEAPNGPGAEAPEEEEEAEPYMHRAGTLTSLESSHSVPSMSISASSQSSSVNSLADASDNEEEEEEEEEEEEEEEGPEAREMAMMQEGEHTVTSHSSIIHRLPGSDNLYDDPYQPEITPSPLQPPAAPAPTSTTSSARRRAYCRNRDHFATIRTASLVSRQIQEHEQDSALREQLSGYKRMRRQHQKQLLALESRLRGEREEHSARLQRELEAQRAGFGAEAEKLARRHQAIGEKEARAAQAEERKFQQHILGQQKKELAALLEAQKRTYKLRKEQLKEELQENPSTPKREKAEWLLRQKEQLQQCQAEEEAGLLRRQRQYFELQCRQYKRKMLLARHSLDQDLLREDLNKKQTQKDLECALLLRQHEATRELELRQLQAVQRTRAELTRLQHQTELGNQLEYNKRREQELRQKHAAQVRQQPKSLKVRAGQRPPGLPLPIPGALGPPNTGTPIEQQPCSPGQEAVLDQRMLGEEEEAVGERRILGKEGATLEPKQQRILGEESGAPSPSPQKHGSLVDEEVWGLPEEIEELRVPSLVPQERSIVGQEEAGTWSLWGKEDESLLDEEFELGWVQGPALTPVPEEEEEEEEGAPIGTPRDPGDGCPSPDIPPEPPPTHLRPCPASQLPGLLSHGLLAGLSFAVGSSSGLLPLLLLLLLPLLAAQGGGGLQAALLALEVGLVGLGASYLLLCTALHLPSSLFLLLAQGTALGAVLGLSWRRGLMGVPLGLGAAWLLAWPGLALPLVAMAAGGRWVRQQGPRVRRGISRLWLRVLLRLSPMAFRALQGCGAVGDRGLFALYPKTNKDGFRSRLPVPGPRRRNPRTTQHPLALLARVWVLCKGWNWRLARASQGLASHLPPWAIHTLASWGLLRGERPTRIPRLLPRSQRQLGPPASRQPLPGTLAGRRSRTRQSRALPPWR
Conditions: at 1 µM.

Assay [7] deals with T5, Serine/threonine-protein kinase TAO2 (Homo sapiens). Conditions: at 10 µM.
In assay [8] the target is T2, Serine/threonine-protein kinase TAO3 (Homo sapiens). Conditions: at 1 µM.
Assay [9] deals with T3, Serine/threonine-protein kinase TBK1 (Homo sapiens). Conditions: at 1 µM.

As usually defined, the residual activity is the signal under treatment as a percentage of the control signal. For `O=S(=O)(NCCNC/C=C/c1ccc(Br)cc1)c1cccc2cnccc12`, the residual activity in assay [1] stood at 59%; in assay [2] it was 61%; in [3] it was 66%; in assay [4] it was 126%; in assay [5], 100%.

`COc1cc2nccc(Oc3ccc(NC(=O)Nc4cc(C)on4)c(Cl)c3)c2cc1OC`: the residual activity was 52% in assay [1]; 73% in assay [6]; 43% in [7]; 82% in [8]; 57% in assay [2]; 82% in assay [9]. For the same molecule, the residual activity in assay [3] is 68%; in assay [4], 104%; in [5], 102%.
